Here are results for 30 molecules from PubChem BioAssay (EPA / NIEHS).

SMILES strings stand for the structures. Results filed as inconclusive are left out. The source made the active and inactive calls. The calls were made as follows, unless noted: active = hit-call score of the fitted dose curve at least 0.9, where 1 is the maximum; inactive = score below 0.9.

Broadly, the AC50 is the midpoint of the concentration-response curve, whichever way the signal moves.

In one test the target is human Retinoic Acid Receptor beta (RARb), RARB (gene 5915) (UniProt P10826). Kind of test: ATG_RARb_TRANS: Attagene TRANS-FACTORIAL HepG2 Assay for human Retinoic Acid Receptor beta (AID 2283004; active = hit-call score of the fitted dose curve at least 0.9, where 1 is the maximum).
Chain of human Retinoic Acid Receptor beta (RARb), RARB (gene 5915) (P10826 whole entry, looked up): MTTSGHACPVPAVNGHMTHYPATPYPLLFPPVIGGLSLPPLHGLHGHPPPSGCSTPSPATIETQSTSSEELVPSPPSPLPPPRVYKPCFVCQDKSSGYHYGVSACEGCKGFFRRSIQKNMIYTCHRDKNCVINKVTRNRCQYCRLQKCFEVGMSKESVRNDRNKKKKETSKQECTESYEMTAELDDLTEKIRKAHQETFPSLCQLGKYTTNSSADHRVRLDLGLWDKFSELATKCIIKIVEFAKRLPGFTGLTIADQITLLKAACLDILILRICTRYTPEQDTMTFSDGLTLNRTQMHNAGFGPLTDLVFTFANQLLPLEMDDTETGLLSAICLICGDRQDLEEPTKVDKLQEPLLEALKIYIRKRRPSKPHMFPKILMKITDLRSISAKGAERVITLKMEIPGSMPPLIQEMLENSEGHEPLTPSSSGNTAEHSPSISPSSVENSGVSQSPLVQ
Conditions: not given
In outline: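 HepG2 cells transiently transfected with multiplexed GAL4-UAS reporter units expressing chimeric NR–Gal4 fusions; 24 h compound exposure. Reporter mRNA quantified by RT-PCR, 6-FAM labelling, HpaI digestion and capillary electrophoresis; gain-of-signal fitted against DMSO baseline.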
For `Oc1ccccc1O`, the outcome was inactive.

Consider `CC(C)(O)c1ccc(CNC(=O)c2cccnc2Oc2ccc(F)cc2)cc1`, for which the molecule was called inactive.

As for `CC(C)COC(=O)CCCCC(=O)OCC(C)C`, the molecule was classed as inactive.

Consider `O=NO`, for which the result was inactive.

As to `Oc1ccc(O)cc1`, the molecule was called inactive.

Consider `O=C(Oc1ccccc1)c1cccc(C(=O)Oc2ccccc2)c1`, for which the molecule was classed as inactive.

Read-out in a further test: not listed separately
In words: BSK_3C_Proliferation: Cell Proliferation Assessment in the BioMAP Diversity Plus: 3C Assay (AID 2283006).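 As to AC50: potency may reflect either rise or fall in cell number versus DMSO.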 The settings on record: primary human endothelial cells (HUVEC). In outline: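 Subconfluent HUVEC (3C system) cultured with chemical; relative cell number read at 48 h by sulforhodamine B total-protein staining (0.1% SRB after 10% TCA fixation, 560 nm). Bidirectional fit relative to DMSO.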
On to `CCCCC(CC)COP(=O)(OCC(CC)CCCC)OCC(CC)CCCC` (stereo unspecified), for which the AC50 is 20.6 µM (active).

Consider `Oc1ccccc1O`, for which the AC50 was 10.1 µM (active).

For `CC1=C(C)S(=O)(=O)CCS1(=O)=O`, the result was inactive.

With `CC(C)(O)c1ccc(CNC(=O)c2cccnc2Oc2ccc(F)cc2)cc1`, the outcome was inactive.

Turning to `COC(=O)CCC(=O)OC`, the result was inactive.

With `CC(C)COC(=O)CCCCC(=O)OCC(C)C`, the outcome was inactive.

On to `COc1ccc(C(=O)Nc2nc3ccccc3c(NCc3ccccc3)c2C#N)cc1`, for which the AC50 is 9.43 µM (active).

Take `O=C1O[C@H]([C@H](O)CO)C(O)=C1O`: the result was inactive.

Consider `C/C=C/c1ccc(OC)cc1`, for which the outcome was inactive.

Consider `O=C(O)CN(CC(=O)O)CC(=O)O`, for which the result was inactive.

Turning to `O=NO`, the result was inactive.

With `CO[C@@H]1COCC[C@@H]1N[C@@H]1CC[C@@](C(=O)N2CCc3ncc(C(F)(F)F)cc3C2)(C(C)C)C1`, the result was inactive.

Take `CCCC[C@H]1CN(CC2CCOCC2)C(=O)OC12CCN(C1(C)CCN(C(=O)c3c(C)ncnc3C)CC1)CC2`: the outcome was inactive.

For `CCc1cc(C2=C(C(=O)O)N(c3ccccc3C(F)(F)F)S(=O)(=O)c3ccccc32)cc2c1OCO2`, the AC50 is 16.6 µM (active).

Regarding `Oc1ccc(O)cc1`, the AC50 was 20 µM (active).

Regarding `Cc1cc(SC2=C(O)C[C@@](CCc3ccc(N)cc3)(C(C)C)OC2=O)c(C(C)(C)C)cc1CO`, the outcome was inactive.

`CN(C)CCCN(C)CCCN(C)C`: the result was inactive.

For `O=C(O)c1cccnc1`, the result was inactive.

For `CCCCCCCCCC[N+](C)(C)[O-]`, the outcome was inactive.

`CCCCc1nc2cccnc2n1Cc1ccc(-c2ccccc2-c2nnn[nH]2)cc1`: the result was inactive.

As for `CC1(C)C(=O)NC(=O)N1CO`, the AC50 is 5.5 µM (active).

For the molecule `CCCCCCCCCCCCCCOS(=O)(=O)O`, the AC50 is 30.1 µM (active).

Regarding `CCc1nc(N)nc(N)c1-c1ccc(Cl)cc1`, the result was inactive.

For the molecule `COC(=O)[C@H]1[C@H]2C[C@@H]3c4[nH]c5cc(OC)ccc5c4CCN3C[C@H]2C[C@@H](OC(=O)c2cc(OC)c(OC)c(OC)c2)[C@@H]1OC`, the AC50 is 16.9 µM (active).

Regarding `CCCCCCC(CCCCCCCCCCC(=O)OCC(COC(C)=O)OC(C)=O)OC(C)=O` (stereo unspecified), the concentration at half-maximal activity (AC50) is 10 µM (active).

Turning to `COC(=O)CCCC(=O)OC`, the result was inactive.

For `O=C1c2c(O)cccc2Cc2cccc(O)c21`, the AC50 is 15 µM (active).

Regarding `CCCCOC(=O)CCCCC(=O)OCCCC`, the outcome was inactive.

For `CN(C)CCCN1c2ccccc2Sc2ccc(Cl)cc21`, the AC50 was 25 µM (active).

Turning to `O=C(Oc1ccccc1)c1cccc(C(=O)Oc2ccccc2)c1`, the AC50 is 15.2 µM (active).
